Bioassay records: PubChem, National Center for Advancing Translational Sciences (NCATS)
In the library only some 12% were active in any assay of this set; here they are far more common.
BAZ2B block: qHTS Assay for Inhibitors of BAZ2B; 360,000 compounds, 4.4% hits; Bromodomain adjacent to zinc finger domain protein 2B (Homo sapiens), Q9UIF8; Potency, µM (titrated, usually from 114 µM), hits mostly inhibitors; AID 504333, 2011; AlphaScreen BAZ2B-H3K14Ac peptide displacement; further: nearly all actives have a fitted effect of over 60% in size
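AlphaScreen luminescence quantifies BAZ2B engagement of H3K14Ac peptide; the protein and biotinylated peptide are both at 50 nM final, buffer PBS pH 7.4 with 0.01% Tween-20, all steps at room temperature.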
G9a inh: qHTS Assay for Inhibitors of Histone Lysine Methyltransferase G9a; G9a H3K9 monomethylation, AlphaScreen, 2 h; Potency, µM (top dose mostly 102 µM), usual class: inhibitors; 350,000 compounds, 8.8% hits; further: nearly all actives have a fitted effect of over 75% in size
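AlphaScreen read-out: biotin-H3K9 peptide (500 nM) methylation by 20 nM enzyme with 20 uM SAM, 2 h at room temperature after 15 min compound preincubation; anti-monomethyl H3K9 antibody plus donor/acceptor beads, 10 min dark.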
HP1b binding inh: HTS for Inhibitors of HP1-beta Chromodomain Interactions with Methylated Histone Tails | AlphaScreen HP1-beta / biotin-H3K9me3 peptide binding | Potency, µM (doses to about 114 µM), most hits filed as inhibitors | 390,000 compounds, 0.56% hits | AID 540317, 2011; further: nearly all actives have a fitted effect of over 70% in size
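AlphaScreen: HP1-beta (50 nM) preformed 30 min with biotin-H3(1-18)K9me3 peptide (50 nM) in PBS pH 7.4, 0.01% Tween-20. Compound added for 30 min at RT, then streptavidin donor/nickel chelate acceptor beads (10 ug/mL) for 30 min.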
L3MBTL1 inh: qHTS Assay for the Inhibitors of L3MBTL1 | Lethal(3)malignant brain tumor-like protein 1 (Homo sapiens), Q9Y468 | AlphaScreen L3MBTL1–H3K9me1 peptide binding | Potency, µM (highest dose often 57.1 µM), usual class: inhibitors | 230,000 compounds, 0.66% hits | AID 485360, 2010; further: nearly all actives have a fitted effect of over 60% in size
Target sequence (Q9Y468 whole entry, looked up): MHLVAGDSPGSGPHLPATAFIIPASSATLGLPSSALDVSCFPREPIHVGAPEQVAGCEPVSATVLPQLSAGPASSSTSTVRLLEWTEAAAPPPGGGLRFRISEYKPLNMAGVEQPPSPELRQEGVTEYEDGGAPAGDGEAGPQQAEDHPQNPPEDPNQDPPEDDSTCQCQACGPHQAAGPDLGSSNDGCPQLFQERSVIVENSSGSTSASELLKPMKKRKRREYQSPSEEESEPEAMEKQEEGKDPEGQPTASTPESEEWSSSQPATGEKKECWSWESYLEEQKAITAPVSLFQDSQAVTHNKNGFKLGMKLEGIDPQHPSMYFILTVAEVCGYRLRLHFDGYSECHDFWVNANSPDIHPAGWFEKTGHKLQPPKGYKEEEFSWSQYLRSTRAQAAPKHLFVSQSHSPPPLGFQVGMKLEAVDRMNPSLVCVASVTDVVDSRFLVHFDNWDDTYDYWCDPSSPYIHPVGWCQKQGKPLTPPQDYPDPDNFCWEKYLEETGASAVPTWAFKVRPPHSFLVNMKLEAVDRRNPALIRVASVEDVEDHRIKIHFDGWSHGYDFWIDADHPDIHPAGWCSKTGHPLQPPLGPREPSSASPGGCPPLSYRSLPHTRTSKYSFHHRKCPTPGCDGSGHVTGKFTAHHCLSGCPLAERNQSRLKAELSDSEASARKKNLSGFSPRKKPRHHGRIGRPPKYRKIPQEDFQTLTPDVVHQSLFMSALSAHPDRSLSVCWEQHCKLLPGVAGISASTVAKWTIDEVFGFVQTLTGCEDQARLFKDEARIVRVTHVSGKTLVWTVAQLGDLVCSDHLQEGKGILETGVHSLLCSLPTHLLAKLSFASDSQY
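L3MBTL1 (50 nM) pre-complexed 30 min with biotinylated H3(1-15)K9me1 peptide (75 nM), then compounds added for 30 min at room temperature; AlphaScreen streptavidin donor/nickel chelate acceptor beads (10 ug/mL final) read after 30 min dark incubation.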
Sfp PPTase inh: qHTS Assay for Inhibitors of Bacillus subtilis Sfp phosphopantetheinyl transferase (PPTase); Biochemical Sfp PPTase activity, qHTS; Potency, µM, actives largely listed as inhibitors; 310,000 compounds, 3.5% hits; AID 1490, 2009;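 further: the enzyme is Sfp with the accession as filed and its product quenches rhodamine fluorescence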
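With Hepes-Na pH 7.6 buffer containing 10 mM MgCl2, Sfp (15 nM) modified BHQ-2-YbbR (12.5 uM) using rhodamine-CoA (5 uM). Two reads 30 minutes apart at 525/598 nm yielded each well's rate.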
JMJD2A Tudor: qHTS Assay for Inhibitors of JMJD2A-Tudor Domain. Lysine-specific demethylase 4A (Homo sapiens), O75164. AlphaScreen JMJD2A-Tudor / H3K4me3 peptide binding. Potency, µM (highest dose often 114 µM), actives largely listed as inhibitors. 390,000 compounds, 4.4% hits; further: nearly all actives have a fitted effect of over 50% in size
Numbers stand for hits; – = inactive; ? = inconclusive; · = no result given; [ ] = remark or other dose. The call rests on the fitted dose curve; in most records, active means well fitted curve in the direction sought with a large enough effect; inconclusive means small, poorly fitted or top-dose-only effect, or another doubt; inactive means no such curve, though single readings can be large; an effect the other way counts as inactive or inconclusive.

SMILES	BAZ2B block	G9a inh	HP1b binding inh	L3MBTL1 inh	Sfp PPTase inh	JMJD2A Tudor
CC[C@@]1(C(=O)OC)N[C@H](CN(C)C(=O)COc2ccccc2)[C@@H]2C(=O)N(Cc3ccccc3)C(=O)[C@@H]21	·	·	–	–	·	–
Cc1ccc(-n2cnc3cc(C(=O)NCc4ccccc4Cl)ccc32)c(C)c1	?	–	–	·	·	–
NC1=NC[C@@H](Cc2ccc(O)cc2)N1CCc1cccc2ccccc12	–	–[12.7 µM]	–	·	89µM	–
CCCCC(=O)NNC(=O)N1c2ccccc2Sc2ccccc21	–	?	–	·	–	–
CCN(CC)S(=O)(=O)c1ccc(C(=O)NCc2n[nH]c(=S)n2-c2ccc(Cl)c(Cl)c2)cc1	–	16µM	–	·	?	–
COc1cc2[nH]c(Cl)c([N+](=O)[O-])c2cc1OC	56µM	?	–	·	89µM	?
O=c1cc(O)c2sc(Nc3ccc(F)c(Cl)c3)nc2[nH]1	–	28.2µM	–	·	–	–
CC(C(=O)Nc1cc(Cl)cc(Cl)c1)N1CCCC1 (stereo not given)	–	–	–	·	–	–
COC(=O)CC1C(=O)NCCN1C(=S)NC(=O)c1ccccc1[N+](=O)[O-] (stereo not given)	–	?	–	–	79µM	?
Cc1nn2c(-c3cccc(NC(=O)c4ccc(Cl)cc4)c3)nnc2c2ccccc12	–	–	–	·	·	–
Cc1cc(N/N=C/c2ccc(F)cc2)nc(NCc2ccccc2)n1	–	·	–	–	15.8µM	–
O=C(/C(C=Nc1ccc(F)cc1)=C(/O)c1ccco1)C(F)(F)F	?	40µM	–	–	–	?
CCOC(=O)N1CCC2(CC1)OC(=O)C(C)=C2C(=O)NCc1ccc(C)cc1	–	–	–	·	·	–
O=C(CSc1n[nH]c(-c2ccccc2)n1)N1CCN(c2ccc(F)cc2)CC1	–	–	–	·	·	–
Cc1nc2ccccc2n1CC(=O)N/N=C\c1ccccn1	50.1µM	?	–	–	?	?
Cc1c(NC(=O)CN2C(=O)NC(C)(c3ccc(OC(F)F)cc3)C2=O)c(=O)n(-c2ccccc2)n1C (stereo not given)	–	50.1µM	–	–	·	–
O=C(O)COc1ccc(OCCNC[C@H](O)COc2ccccc2)cc1	·	?	·	·	–	·
Oc1ccc(-c2ccccc2)cc1CN1CCCCCC1	–	–[2.33 µM]	–	·	89µM	–
COc1ccc(-c2nn3c(C4CCCCC4)nnc3s2)cc1OC	–	10µM	?	–	?	–
CS(=O)(=O)Nc1cccc(-c2ccc3ncnc(NCc4cccs4)c3c2)c1	·	–[0.501 µM]	·	·	–	·
COc1ccc(-c2nc3cnc(Nc4cccc(OC)c4)nc3n(Cc3cccs3)c2=O)cc1	·	–[0.501 µM]	·	·	–	·
Cc1nonc1N1CCN(Cc2cn[nH]c2-c2ccc3c(c2)OCO3)CC1	–	–	–	–	–	–
COCCCNc1oc(-c2ccc(COc3ccc(Cl)cc3)o2)nc1C#N	?	8.91µM	–	·	·	?
COc1ccccc1/C=C/C=N/N1CCN(Cc2cccc3ccccc23)CC1	31.6µM	?	?	–	–	11.2µM
COc1ccc(-c2nc3scc(CCNS(=O)(=O)c4ccc5c(c4)OCCO5)n3n2)cc1OC	–	–	–	·	·	–
SMILES	BAZ2B block	G9a inh	HP1b binding inh	L3MBTL1 inh	Sfp PPTase inh	JMJD2A Tudor
COc1ccc(/C(O)=C2\C(=O)C(=O)N(CCN(C)C)C2c2cc(OC)c(OC)c(OC)c2)c(C)c1 (stereo not given)	79.4µM	?	–	·	–	–
CC(C)(C)OC(=O)Cc1nnc(CNC(=O)c2ccccc2)s1	·	·	·	·	·	–
Cc1nc2cc(NC(=O)N3CCCC3)ccc2n1C	–	–	–	–	–	–
Cn1nnnc1SCC(=O)Nc1ccc(C(=O)N2CCN(Cc3ccccc3F)CC2)cc1	–	–[2.33 µM]	–	–	·	–
COc1cccc(C2/C(=C(\O)c3ccc4c(c3)OCCO4)C(=O)C(=O)N2CC2CCCO2)c1 (stereo not given)	–	?	–	·	–	22µM
Cc1ccc(N(CC(=O)N2CCCCCC2)S(=O)(=O)c2ccccc2)cc1	–	–	–	·	–	–
O=C(Nc1cc(S(=O)(=O)N2CCOCC2)ccc1O)c1ccc(NS(=O)(=O)c2ccc(Cl)s2)cc1	–	?	–	–	–	–
COc1ccccc1Nc1ccc(NC(=O)c2cccc([N+](=O)[O-])c2C)cc1	10µM	–[2.33 µM]	?	·	–	12.6µM
COc1ccc(C/C(C)=N/NC(=S)Nc2ccc(Cl)cc2)cc1	–	7.1µM	–	·	?	–
C[n+]1ccccc1/C=C/c1ccc(C#N)cc1	45µM	–[0.501 µM]	?	–[2.29 µM]	?	22µM
COC(=O)CCC(=O)OC1(C)C(=O)C2=CN(C3CCCC3)C(c3ccc(OC)cc3)=CC2=C(Br)C1=O (stereo not given)	45µM	–[12.7 µM]	?	·	?	56µM
CCCCCCc1c(O)c2ccccc2[nH]c1=O	–	–	–	–	–	–
COCCn1nnnc1C(c1cc2cc(C)cc(C)c2[nH]c1=O)N1CCN(c2ccccc2F)CC1 (stereo not given)	–	3.2µM	–	–[11.4 µM]	13µM	–
CCc1ccc(Sc2cc(C(=O)NCc3ccccc3OC)c3ccccc3n2)cc1	–	–	–	·	·	–
COc1cc(CNCc2ccc(SC)cc2)cc(OC)c1	?	22µM	?	–	–	1.4µM
COc1ccc(NC(=O)c2c(C)oc3ccc(O)c(CN4CCN(Cc5ccccc5)CC4)c23)cc1Cl	–	?	–	·	·	?
COC(=O)c1ccc(NC(=O)CSCC(=O)OCC(=O)c2ccc(Br)cc2)cc1	–	10µM	–	·	–	–
CCCCCCN1C=CC(=C/C=C(\C#N)C(=O)OCC)C=C1	?	–[12.7 µM]	–	–	–	–
Cc1ccc(CN2CCN(/N=C/c3ccc(C(=O)O)cc3)CC2)cc1	–	7.94µM	–	–	–	–
CC(C)(C)C(=O)Nc1cc(NC(=O)C(C)(C)C)cc(C(=O)NNC(=O)c2ccncc2)c1	–	?	–	–	–	–
Cc1cc(C(=O)CN2C(=O)NC(Cc3c[nH]c4ccccc34)C2=O)c(C)n1C (stereo not given)	50.1µM	50.1µM	–	?	–	?
COc1ccc(N2C(=O)C(Cl)=C(Oc3cccc(OC)c3)C2=O)cc1	45µM	6.3µM	?	–	8.9µM	?
CC(Sc1nnc2ccccn12)C(=O)Nc1ccc2c(c1)OCO2 (stereo not given)	–	–	–	–	–	–
CCN(CC)c1ccc(NC(=S)NC(=O)Cc2ccccc2)cc1	11µM	7.9µM	?	?	–	25µM
Cc1ccc(C(=O)Nc2nnc(S(=O)(=O)N3CCOCC3)s2)cc1	–	?	–	–	–	–
